Measurements: PubChem BioAssay AID504599 (National Center for Advancing Translational Sciences (NCATS), 2011)
Active and inactive are the calls of the source. Calls follow the shape of the dose curve; as a rule, active = well fitted inhibition curve with a large enough effect; inconclusive = small, poorly fitted or top-dose-only effect; inactive = flat fitted curve, though single readings scatter.

Experiment: Quantitative high throughput screen for delayed death inhibitors of the malarial parasite plastid, 96 hour incubation.
Conditions: P. falciparum luciferase growth
Text: NIH Molecular Libraries Probe Production Network [MLPCN] NIH Chemical Genomics Center [NCGC] MLPCN Grant: R21 NS059500 Assay Provider: David Fidock and Eric Ekland, Columbia University The goal of this screen is to discover new antimalarial compounds that act by inhibiting the development of the apicoplast in the malarial parasite Plasmodium falciparum. The biochemical processes that make this organelle essential for erythrocytic stage parasites are not well understood. However, antibiotics, such as azithromycin and tetracycline, which target the apicoplast translational machinery, have a potent antimalarial effect. […] We have developed a cell-based assay that measures parasite growth based on the expression of an integrated copy of a firefly luciferase reporter. […] Growth inhibition is detected by a decrease in luciferase activity
Four microliters of culture medium (RPMI 1640 with 0.5% w/v Albumax (GIBCO), 24 mM sodium bicarbonate and 10 ug/mL gentamycin) were dispensed by a Multi-drop Combi into white solid 1536-well plates (Grenier) and 23 nL compound was added by a pin tool. […] Two microliters of luciferase detection reagent was added and luminescence was detected by a ViewLux (PerkinElmer) reader

SMILES	Potency
COCCOC(=O)N(C)C[C@@H]1OCCCC[C@H](C)Oc2ccc(NC(=O)Nc3ccccc3)cc2C(=O)N([C@@H](C)CO)C[C@H]1C	17.9 µM (active)
COc1ccc(COC[C@H](C)N2C[C@@H](C)[C@H](CN(C)S(=O)(=O)c3ccc(F)cc3)OCCCC[C@H](C)Oc3ccc(NC(=O)Nc4ccccc4)cc3C2=O)cc1	0.0025 µM (active)
